# Assay results as given in PubChem BioAssay (NCATS).
# Results filed as inconclusive are left out. A call without a number means that no potency is given here. The source made the active and inactive calls. Unless noted, calls come from the whole dose curve; as a rule, active = well fitted curve in the direction sought with a large enough effect; inconclusive = small, poorly fitted or top-dose-only effect, or another doubt; inactive = no such curve, though single readings can be large; an effect the other way counts as inactive or inconclusive.
# Experiments:
# [1] = NCATS anti-infectives library activity on HEK293 viability as a counter-qHTS vs the C. elegans viability qHTS (AID 1745854)
# Method in brief: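 CellTiter-Glo luminescence, read on a CCD imager, scored viability of HEK293 cells after 24 hr compound exposure at 37C. Library tested in several concentrations, 1:5 steps, up to 41.7 uM; digitonin served as control.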
# [2] = target: Metallo-beta-lactamase type 2 (Klebsiella pneumoniae) (UniProt C7C422); assay: qHTS to identify inhibitors of the New Delhi Metallo-beta-lactamase (NDM): assay validation screen against the NCATS LOPAC Collection (AID 1794843);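 note: nitrocefin turnover by NDM-1 measured as 485 nm absorbance at plateau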
# Method in brief: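 Enzyme 2 nM final, 50 mM HEPES pH 7.0, 1 uM ZnSO4, 0.01% Tween20; cpds in DMSO, preincub w/ enzyme; + nitrocefin (50 uM stock); A485 at plateau; no-enzyme column as blank.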
# [3] = target: Glutathione peroxidase 1 (Homo sapiens) (UniProt P07203); assay: Primary qHTS Assay for Inhibitors of Recombinant Selenoprotein Glutathione Peroxidase 1 (GPX1) (AID 1845191); note: nearly all actives have a fitted effect of over 65% in size
# Method in brief: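 GR-coupled readout: NADPH consumption tracked by fluorescence, ex 340/em 450 nm, at t=0 and after 15 min at RT. Final mix 10 nM GPX1, 1 mM GSH, 0.5 mM CHP, 0.5 mM NADPH, 100 nM GR, 0.01% BSA, following 30 min enzyme–compound preincubation.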
# [4] = target: Phospholipid hydroperoxide glutathione peroxidase GPX4 (Homo sapiens) (UniProt P36969); assay: Primary qHTS Assay for Inhibitors of Recombinant Selenoprotein Glutathione Peroxidase 4 (GPX4) (AID 1845192); note: nearly all actives have a fitted effect of over 65% in size
# Method in brief: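 Steps: GPX4 plus compound, 30 min RT; add GR/GSH/NADPH master mix; start with cumene hydroperoxide; read 340/450 nm fluorescence at 0 and 15 min. Finals were 200 nM GPX4, 1 mM GSH, 0.5 mM CHP, 0.5 mM NADPH, 100 nM GR.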
# [5] = target: Luciferin 4-monooxygenase (Photinus pyralis) (UniProt P08659); assay: Primary firefly luciferase (FLuc) qHTS assay for identification of artifact compounds. (AID 1845220); note: nearly all actives have a fitted effect of over 60% in size
# Method in brief: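 D-luciferin and ATP (10 uM each, final) in Tris acetate buffer pH 7.6 were incubated with compounds for 15 min at room temperature. The reaction was started with 10 nM Photinus pyralis luciferase and luminescence read after 5 min. Percent inhibition was fitted to a 4-parameter Hill equation.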
# [6] = Primary fluorescence-based thiol-reactive (MSTI) qHTS assay for identification of artifact compounds. (AID 1845221);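 note: thiol-reactive compounds lower the probe fluorescence signal; nearly all actives have a fitted effect of over 65% in size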
# Method in brief: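 Thiol-reactive compounds detected by quenching of 4 uM MSTI fluorescence (525/598 nm) after 1 h room-temperature dark incubation in PBS pH 7.4, 2% DMSO. qHTS titration; percent inhibition Hill-fitted against Acetyl-MSTI/MSTI controls.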
# [7] = test system: Nanoluciferase (engineered Oplophorus gracilirostris luciferase); assay: Primary Nanoluciferase (NLuc) qHTS assay for identification of artifact compounds. (AID 1845222)
# Method in brief: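 Diluted conditioned medium from NLuc-expressing S16 cells treated with compounds for 15 min at room temperature, then Nano-Glo substrate added; luminescence read after 5 min. Percent inhibition versus no-enzyme and DMSO controls fitted to 4-parameter Hill equation.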
# [8] = Primary redox qHTS assay for identification of artifact compounds. (AID 1845223)
# Method in brief: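 Redox-cycling detection via DTT (250 uM final) oxidation coupled to Amplex Red (25 uM)/HRP (250 mU/mL) in HBSS. 15 min preincubation plus 30 min after DTT, room temperature. Ex/Em 525/598 nm; 4-parameter Hill fit against DMSO and 10 uM DA3003.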
# [9] = target: Guanidinoacetate N-methyltransferase (Homo sapiens) (UniProt Q14353); assay: Confirmatory Screen for Target Class Profiling of Small Molecule Inhibitors of Methyltransferases (AID 1745852; calls by dose curve; note: potency is the fitted concentration of half-maximal effect); settings: MTase-Glo luminescence, SAH detection, recombinant enzyme; activity change, negative = inhibition: at 57.3 µM (top of the series) unless noted
# [10] = target: Nicotinamide N-methyltransferase (Homo sapiens) (UniProt P40261); assay: as above; settings: MTase-Glo luminescence, SAH detection, recombinant enzyme; measured here: NNMT max response; stronger effect = lower value
# [11] = target: Phenylethanolamine N-methyltransferase (Homo sapiens) (UniProt P11086); assay: as above; settings: MTase-Glo luminescence, SAH detection, recombinant enzyme; measured here: PNMT max response; stronger effect = lower value
# [12] = Quantitative High-Throughput drug screen in 47 multiple myeloma cell lines against the NCATS MIPE library collection: FR4_PLB cell viability assay (AID 1918924; note: nearly all actives have a fitted effect of over 35% in size; note: potency is the fitted concentration of half-maximal effect)
# Method in brief: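 Steps: seed 500 cells per well; pin-transfer MIPE 4.0 library; incubate 48 h at 37C, 5% CO2, humidified; add CellTiter-Glo, 5 min room temperature; read luminescence.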
# [13] = Quantitative High-Throughput drug screen in 47 multiple myeloma cell lines against the NCATS MIPE library collection: Delta47_JCRB cell viability assay (AID 1918925; note: nearly all actives have a fitted effect of over 45% in size; note: potency is the fitted concentration of half-maximal effect)
# Method in brief: (§1)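 Inhibition of cell viability is measured here. Each line was plated at 500 cells per well, treated with MIPE 4.0 drugs, kept 48 hours at 37C, then assayed for ATP content by CellTiter-Glo luminescence.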
# [14] = Quantitative High-Throughput drug screen in 47 multiple myeloma cell lines against the NCATS MIPE library collection: EJM_DSMZ cell viability assay (AID 1918926; note: nearly all actives have a fitted effect of over 30% in size; note: potency is the fitted concentration of half-maximal effect)
# Method in brief: as §1
# [15] = Viability counterscreen for antagonist of constitutive androstane receptor (CAR) against the NCATS DSHEA and TCM libraries (AID 1794837);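 note: compound exposure lasted 24 h before viability reading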
# Method in brief: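 Counterscreen performed in a 1536-well qHTS format using HepG2-CYP2B6-hCAR cells; samples titrated in the presence of 48 uM CITCO, with viability measured fluorometrically (405/540 nm) after 24 h.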
# [16] = Viability counterscreen for agonist of constitutive androstane receptor (CAR) against the NCATS DSHEA and TCM libraries (AID 1794838);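 note: cells exposed to compound for 24 h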
# Method in brief: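 Multiplexed counterscreen: after 24 h compound exposure with 0.75 uM PK11195, HepG2-CYP2B6-hCAR viability was quantified fluorimetrically (CellTiter-Fluor, 405/540 nm) prior to the ONE-Glo luciferase read.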
# [17] = target: Nuclear receptor subfamily 1 group I member 3 (Homo sapiens) (UniProt Q14994); assay: Primary qHTS for agonist of constitutive androstane receptor (CAR) against the NCATS DSHEA and TCM libraries (AID 1794839);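 note: HepG2 cells expressing human CAR with a CYP2B6 reporter plus PK11195 antagonist; luciferase reporter luminescence read with ONE-Glo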
# Method in brief: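 Concentration–response screen in HepG2-CYP2B6-hCAR cells under 0.75 µM PK11195; 24 h exposure; luminescent reporter signal with multiplexed fluorescent viability.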
# [18] = HepG2 viability counterscreen (readout 2: ATP content) against the NCATS DSHEA and TCM libraries (AID 1794840);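 note: HepG2 cells exposed to substances for about 24 h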
# Method in brief: (§2)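 After HepG2 cells attach for ~4 h, substances are added and incubated ~24 h at 37C, 5% CO2. GF-AFC fluorescence then CellTiter-Glo luminescence give protease and ATP readouts.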
# [19] = HepG2 viability counterscreen (readout 1: protease activity) against the NCATS DSHEA and TCM libraries (AID 1794841);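 note: cells exposed to compounds for about 24 h before the protease read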
# Method in brief: as §2
# [20] = NCATS anti-infectives library activity on the primary C. elegans qHTS viability assay (AID 1745855; calls by dose curve; note: potency is the fitted concentration of half-maximal effect)
# Method in brief: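 Titration-based screen in worms: eggs hatched overnight in M9, L1 larvae fed TOP10 capsules in S medium with compound, incubated 21 °C for 7 days; fluorescent objects gated by size and intensity at days 0, 3 and 7.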
# Sequence of Nicotinamide N-methyltransferase (Homo sapiens) (P40261 whole entry, looked up): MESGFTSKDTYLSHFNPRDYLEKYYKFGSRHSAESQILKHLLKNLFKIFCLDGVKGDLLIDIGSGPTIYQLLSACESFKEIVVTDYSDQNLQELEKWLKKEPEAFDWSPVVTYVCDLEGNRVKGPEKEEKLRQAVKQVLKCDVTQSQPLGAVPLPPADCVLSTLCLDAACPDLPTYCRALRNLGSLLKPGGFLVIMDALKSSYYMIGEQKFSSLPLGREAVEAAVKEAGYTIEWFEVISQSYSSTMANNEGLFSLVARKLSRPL
# Sequence of Glutathione peroxidase 1 (Homo sapiens) (P07203 whole entry, looked up): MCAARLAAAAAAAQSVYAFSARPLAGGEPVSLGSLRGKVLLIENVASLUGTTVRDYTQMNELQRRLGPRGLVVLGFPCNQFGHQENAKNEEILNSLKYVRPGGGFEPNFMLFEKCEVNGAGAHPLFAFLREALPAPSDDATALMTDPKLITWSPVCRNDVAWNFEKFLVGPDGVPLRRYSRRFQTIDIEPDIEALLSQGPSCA
# Sequence of Metallo-beta-lactamase type 2 (Klebsiella pneumoniae) (C7C422 whole entry, looked up): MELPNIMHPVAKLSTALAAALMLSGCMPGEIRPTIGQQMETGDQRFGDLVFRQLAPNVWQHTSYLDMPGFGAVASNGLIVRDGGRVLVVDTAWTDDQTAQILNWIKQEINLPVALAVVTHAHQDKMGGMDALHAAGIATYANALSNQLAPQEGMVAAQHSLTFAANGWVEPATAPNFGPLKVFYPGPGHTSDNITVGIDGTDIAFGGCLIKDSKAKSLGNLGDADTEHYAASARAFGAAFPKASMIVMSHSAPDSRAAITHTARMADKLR
# Sequence of Phenylethanolamine N-methyltransferase (Homo sapiens) (P11086 whole entry, looked up): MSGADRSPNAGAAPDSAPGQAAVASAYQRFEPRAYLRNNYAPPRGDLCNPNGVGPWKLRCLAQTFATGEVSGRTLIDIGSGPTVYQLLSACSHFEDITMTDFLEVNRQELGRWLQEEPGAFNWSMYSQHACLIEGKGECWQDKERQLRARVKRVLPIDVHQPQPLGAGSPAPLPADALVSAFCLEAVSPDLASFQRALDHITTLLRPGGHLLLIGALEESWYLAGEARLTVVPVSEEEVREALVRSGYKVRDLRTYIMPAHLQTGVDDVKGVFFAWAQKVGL
# Sequence of Phospholipid hydroperoxide glutathione peroxidase GPX4 (Homo sapiens) (P36969 whole entry, looked up): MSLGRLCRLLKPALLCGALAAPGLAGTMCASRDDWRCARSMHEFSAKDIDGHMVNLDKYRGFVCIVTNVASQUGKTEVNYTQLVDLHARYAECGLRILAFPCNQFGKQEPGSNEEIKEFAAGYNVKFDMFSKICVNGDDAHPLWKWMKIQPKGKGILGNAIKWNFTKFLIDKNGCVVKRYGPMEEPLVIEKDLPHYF
# Sequence of Nuclear receptor subfamily 1 group I member 3 (Homo sapiens) (Q14994 whole entry, looked up): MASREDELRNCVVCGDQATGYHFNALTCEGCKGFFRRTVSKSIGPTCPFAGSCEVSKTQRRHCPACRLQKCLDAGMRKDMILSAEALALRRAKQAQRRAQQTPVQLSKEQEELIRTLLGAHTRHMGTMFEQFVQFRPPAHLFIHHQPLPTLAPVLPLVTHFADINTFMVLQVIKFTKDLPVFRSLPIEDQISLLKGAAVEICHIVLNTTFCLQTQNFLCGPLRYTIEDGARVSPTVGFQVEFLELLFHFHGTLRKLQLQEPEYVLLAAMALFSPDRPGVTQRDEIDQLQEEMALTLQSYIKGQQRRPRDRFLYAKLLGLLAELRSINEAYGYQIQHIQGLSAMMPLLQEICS
structure (smiles),measurement,setting,value
CC(=O)CCCCn1c(=O)c2c(ncn2C)n(C)c1=O,outcome,[1],inactive
same,Potency,[2],inactive
same,Potency,[3],inactive
same,Potency,[4],inactive
same,Potency,[5],inactive
same,Potency,[6],inactive
same,Potency,[7],inactive
same,outcome,[8],inactive
COc1cc2ncnc(Nc3ccc(F)c(Cl)c3)c2cc1OCCCN1CCOCC1,Potency,[9],24.1 µM (active)
same,activity,[10],-60.5%
same,activity,[11],-74.4%
same,Potency,[3],inactive
same,Potency,[4],inactive
same,Potency,[5],inactive
same,Potency,[6],inactive
same,Potency,[7],inactive
same,outcome,[8],inactive
same,Potency,[12],19.1 µM (active)
same,Potency,[13],5.4 µM (active)
same,Potency,[14],6.05 µM (active)
COc1cc(O)c2c(c1)C(=O)c1cc(C)cc(O)c1C2=O,outcome,[15],inactive
same,outcome,[16],inactive
same,Potency,[17],inactive
same,outcome,[18],inactive
same,outcome,[19],inactive
same,Potency,[13],inactive
same,Potency,[14],inactive
O=C(O)CCC1CCC(c2cc(F)ccc2F)(S(=O)(=O)c2ccc(Cl)cc2)CC1 (centres undefined),outcome,[1],inactive
same,Potency,[3],inactive
same,Potency,[4],inactive
same,Potency,[12],inactive
same,Potency,[13],5.9 µM (active)
same,Potency,[14],inactive
COc1ccc(-c2nc(N3CCOCC3)c3sc(CN(C)c4ncc(C(=O)NO)cn4)cc3n2)cn1,Potency,[20],14.5 µM (active)
same,Potency,[3],inactive
same,Potency,[4],inactive
same,Potency,[14],0.0042 µM (active)
Cc1cccc(Nc2nc(-c3ccncc3)cs2)c1,Potency,[9],13.6 µM (active)
same,activity,[10],-73.8%
same,activity,[11],-88.3%
same,Potency,[3],inactive
same,Potency,[4],inactive
same,Potency,[7],inactive
same,outcome,[8],inactive
same,Potency,[12],18.7 µM (active)
same,Potency,[13],18.7 µM (active)
O=c1cc(-c2ccc(O)cc2)oc2cc(O)cc(O)c12,outcome,[15],inactive
same,outcome,[16],inactive
same,outcome,[18],inactive
same,outcome,[19],inactive
same,Potency,[2],inactive
same,Potency,[3],inactive
same,Potency,[4],inactive
same,Potency,[12],23.5 µM (active)
same,Potency,[13],10.5 µM (active)
same,Potency,[14],4.18 µM (active)
O=C(Nc1ccccc1-c1cn2c(CN3CCNCC3)csc2n1)c1cnc2ccccc2n1,Potency,[9],15.3 µM (active)
same,activity,[10],-43.9%
same,activity,[11],-31.7%
same,Potency,[3],inactive
same,Potency,[4],inactive
same,Potency,[6],inactive
same,Potency,[7],inactive
same,outcome,[8],inactive
same,Potency,[12],9.35 µM (active)
same,Potency,[13],4.69 µM (active)
same,Potency,[14],20.9 µM (active)
COc1ccc(Cc2nccc3cc(OC)c(OC)cc23)cc1OC,"activity change, negative = inhibition",[9],-7.19%
same,activity,[10],-16.1%
same,activity,[11],-24.2%
same,Potency,[2],inactive
same,Potency,[12],inactive
COc1cc(N2CCC(N3CCN(C)CC3)CC2)ccc1Nc1ncc(Cl)c(Nc2ccccc2S(=O)(=O)C(C)C)n1,Potency,[9],27.1 µM (active)
same,activity,[10],-19%
same,activity,[11],-27.6%
same,Potency,[3],inactive
same,Potency,[4],inactive
same,Potency,[5],inactive
same,Potency,[7],inactive
same,Potency,[13],inactive
O=C1NC(=O)C(c2ccccc2)(c2ccccc2)N1,outcome,[1],inactive
same,Potency,[2],inactive
same,Potency,[3],inactive
same,Potency,[4],inactive
